DUSP1 inh: MKP-1 phosphatase inhibitors, primary screen, biochemical, in vitro. inhibition, %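 (compounds tested at a single concentration somewhere between 10 and 100 µM)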. recombinant MKP-1, OMFP hydrolysis fluorescence. AID 374, 2006. 0.15% of 65,000 active;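 active means inhibition above about 50%, limit read from the data; inconclusive means inhibition over screen mean plus 3 SD, below that limit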
WNV NS2B-NS3 inh: inhibitors of WNV NS2B-NS3 protease, primary screen, biochemical, fluorogenic substrate. Genome polyprotein (West Nile virus), P06935. fluorogenic substrate Ex360/Em465; hits give low values. z-score (test concentration not listed). 0.18% of 65,000 active. AID 577, 2007; in the data active means z-score below about -3
Target sequence (P06935 1371-1501 limits assumed): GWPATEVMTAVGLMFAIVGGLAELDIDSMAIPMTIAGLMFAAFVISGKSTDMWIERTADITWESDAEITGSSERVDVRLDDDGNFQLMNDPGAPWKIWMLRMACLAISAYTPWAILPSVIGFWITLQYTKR
Target sequence (P06935 1502-1679 limits assumed): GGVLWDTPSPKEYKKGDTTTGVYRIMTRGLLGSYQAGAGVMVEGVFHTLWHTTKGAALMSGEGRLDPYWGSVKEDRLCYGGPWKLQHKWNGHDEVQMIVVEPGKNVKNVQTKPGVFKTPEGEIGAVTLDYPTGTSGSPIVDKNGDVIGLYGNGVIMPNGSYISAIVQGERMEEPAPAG
MMP13 inh: human MMP13 inhibitors, primary screen, biochemical, FRET peptide cleavage; 0.07% of 65,000 active; Collagenase 3 (Homo sapiens), P45452; AID 570, 2006; MMP-13 fTHP FRET cleavage, Mca fluorescence; inhibition, % at 4 µM;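 active means inhibition above the mean of compound-free control plate wells plus 3 SD, cut at about 14% in these data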
BAP1 inh: inhibitors of BAP1 deubiquitinase, primary screen, biochemical, Ub-AMC fluorescence, kinetic; calls only at 20 µM; 0.48% of 72,000 active; AID 436, 2006; recombinant BAP1, Ub-AMC hydrolysis fluorescence kinetic; hits give low values;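 active means activity remaining at or below 50% of control, provided the compound also passes the data quality filters; inactive means the rest, including low values that fail the filters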
Cdc25B inh: inhibitors of Cdc25B phosphatase catalytic domain, primary screen, biochemical, OMFP fluorescence; M-phase inducer phosphatase 2 (Homo sapiens), P30305; recombinant Cdc25B, OMFP fluorescence Ex485/Em525; inhibition, %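 (compounds tested at 10 µM final in the well)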; 0.1% of 65,000 active; AID 368, 2006; in the data active means inhibition above about 50%
BAP1 inh conf: BAP1 deubiquitinase inhibitors, hit retest, confirmation, orthogonal assay, biochemical, Ub-ethyl ester substrate, HPLC readout | 8% of 310 active | AID 753, 2007 | shares compounds with BAP1 inh | purified BAP1, Ub-ethyl ester hydrolysis; hits give low values | % of control activity, % at 20 µM;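 active means percent of control activity at or below 60%; inconclusive means HPLC trace unusable from injection failure or solvent front hiding peaks; inactive means the rest, plus ubiquitin peak ratio over a set limit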
Numbers stand for hits; – = inactive; ? = inconclusive; · = no result given; + = active, no number. Sampled rows, rich in hits. Any-hit rate of the full collection: about 0.93%.

SMILES	DUSP1 inh	WNV NS2B-NS3 inh	MMP13 inh	BAP1 inh	Cdc25B inh	BAP1 inh conf
CCOC(=O)c1c(-c2ccccc2)csc1NC(=O)c1ccc(I)cc1	·	·	·	–	·	·
COc1ccc(OC)c(N2C(=O)C3C4c5ccccc5C(C(=O)O)(c5ccccc54)C3C2=O)c1 (configuration not stated)	·	·	·	–	·	·
O=C(NCc1ccc(F)cc1)c1cc2n(n1)C(C(F)(F)F)CC(c1ccc(Cl)cc1)N2 (configuration not stated)	·	·	·	–	·	·
COC(=O)c1cc2c(C)nn(-c3ccccc3)c2s1	–	–	–	–	–	·
O=C(Nc1ccc(F)cc1F)c1cc2n(n1)C(C(F)(F)F)C1CCCCC1N2 (configuration not stated)	–	–	–	+	–	–
CC1=C(C(=O)OC2CCCCCC2)C(c2ccc3c(c2)OCO3)NC(=O)N1C (configuration not stated)	·	·	·	–	·	·
CCCOc1ccc(-c2csc(NC(=O)c3ccc(S(=O)(=O)N4CCCCC4)cc3)n2)cc1	·	·	·	–	·	·
N#Cc1c(NC(=O)CN2CCN(S(=O)(=O)c3ccc4c(c3)OCCO4)CC2)sc2c1CCC2	–	–	–	+	–	–
O=C(Cc1ccc([N+](=O)[O-])cc1)Nc1ccc(Cl)c([N+](=O)[O-])c1	·	·	·	–	·	·
COc1cc(NC(=O)c2cc3ccccc3o2)c(OC)cc1Br	–	–	–	+	–	–
O=C(Nc1nc(-c2nc3ccccc3s2)cs1)c1ccc(S(=O)(=O)N2CCOCC2)cc1	–	–	–	+	–	–
Cc1sc2nc(CN3CCOCC3)nc(N3CCC(C(N)=O)CC3)c2c1C	–	–	–	–	–	–
COc1ccc(C2NC(=S)NC(C)=C2C(=O)Nc2ccccc2C)cc1OC (configuration not stated)	·	·	·	–	·	·
CCC(C)Sc1nc2c(cnn2-c2ccc(C)c(C)c2)c(=O)[nH]1 (configuration not stated)	–	–	–	–	–	·
CSc1nc2c(cnn2-c2ccc(C)c(C)c2)c(=O)[nH]1	–	–	–	+	–	?
CCCCOc1ccccc1NC(=O)Cn1c(-c2nonc2N)nc2ccccc21	–	–	–	+	–	–
O=C(COC(=O)c1ccc([N+](=O)[O-])o1)c1ccc(Br)cc1	·	·	·	–	·	·
Cc1cccc(C)c1NC(=O)c1c(-c2ccccc2Cl)noc1C	·	·	·	–	·	·
Cc1cccc(-n2c(=O)[nH]c3c(C(N)=O)nc(-c4ccccc4Cl)nc32)c1	–	–	–	+	–	–
COC(=O)C1=C(C)NC2=C(C(=O)CCC2)C1c1ccccc1I (configuration not stated)	·	·	·	–	·	·
CCOC(=O)COc1nc(C)c(Br)c(OC)n1	–	–	–	+	–	–
Cc1cc(OCc2ccc(F)cc2)nc(-c2ccccc2O)n1	–	–	–	+	–	–
Cc1ccc(-n2nnnc2SCC(=O)Nc2cccc(NC(=O)c3ccco3)c2)cc1C	–	–	–	+	–	–
CCOC(=O)C1=C(C)N=c2s/c(=C\c3cccn3C)c(=O)n2C1c1cccc(OC)c1OC (configuration not stated)	–	–	–	–	–	·
O=C1C2CC=CCC2C(=O)N1c1ccc(O)cc1 (configuration not stated)	·	·	·	–	·	·
SMILES	DUSP1 inh	WNV NS2B-NS3 inh	MMP13 inh	BAP1 inh	Cdc25B inh	BAP1 inh conf
N#Cc1c(NC(=O)CCN2C(=O)c3ccccc3C2=O)oc(-c2ccccc2)c1-c1ccccc1	–	–	–	+	–	50
C=C(C)Cn1c(-c2ccccc2)n[nH]c1=S	·	·	·	–	·	·
O=C(c1ccco1)[C@@H]1[C@@H]2C(=O)N(c3ccc(F)cc3)C(=O)[C@@H]2C2c3ccccc3C=CN21 (some centres not stated)	–	–	–	–	–	·
CCOC(=O)C1=C(C)N=c2s/c(=C/c3ccco3)c(=O)n2C1c1cccc(OC)c1 (configuration not stated)	–	–	–	+	–	–
CCOc1cc2[nH]c(=O)n(Cc3cccc(OC)c3)c(=O)c2cc1OCC	–	–	–	+	–	–
Cc1cccc(Nc2ncnc3nc[nH]c23)c1	–	–	–	–	–	·
Cc1ccccc1N=c1oc2ccc(Cl)cc2cc1C(N)=O	·	·	·	–	·	·
COc1ccccc1-n1c(C)nnc1SCC(N)=O	–	–	–	–	–	·
CCc1nc(N2CCCC(C)C2)c2oc3ccccc3c2n1 (configuration not stated)	–	–	–	+	–	–
Cc1ccc(-n2nc(C)c3cc(C(=O)O)sc32)cc1	–	–	–	–	–	·
O=C(NCc1ccccn1)Nc1ccc2c(c1)OCO2	–	–	–	+	–	–
COC(=O)CCC(=O)Nc1ccc(NC(=O)CCC(=O)OC)cc1	–	–	–	–	–	·
CN(C)c1ccc(P(=O)(c2ccc(N(C)C)cc2)c2ccc(N(C)C)cc2)cc1	·	·	·	–	·	·
O=C1[C@H]2[C@@H](C(=O)N1c1cc(Cl)cc(Cl)c1)[C@]1(C(=O)Nc3ccccc31)N1CCC[C@@H]21	–	–	–	+	–	–
COc1ccc(Cn2nnnc2C(C(C)C)N(Cc2ccco2)Cc2cccs2)cc1 (configuration not stated)	–	–	–	+	–	–
COc1ccc(Cn2nnnc2C(c2ccccn2)N2CCN(c3cc(Cl)ccc3C)CC2)cc1 (configuration not stated)	–	–	–	+	–	–
CC1(C)CC(=O)c2cc(C(=O)NC3CCSC3=O)c(=O)n(-c3ccccc3)c2C1 (configuration not stated)	–	–	–	+	–	–
C=CCn1c(SCCCCCC)nc(O)cc1=O	–	–	–	+	–	–
COc1cccc(C2C(C#N)=C(N)OC3=C2C(=O)CC(c2ccco2)C3)c1OCc1ccc(F)cc1 (configuration not stated)	–	–	–	+	–	–
COc1ccc(C(c2nnnn2Cc2ccc(F)cc2)N2CCN(c3ccccc3)CC2)cc1 (configuration not stated)	–	–	–	–	–	·
O=C(NCc1cccs1)Nc1ccc2c(c1)OCO2	–	–	–	–	–	·
COc1cc(OC)nc(NC(=O)CSc2nc3ccccc3o2)n1	–	–	–	+	–	–
COc1ccccc1NC(=O)Nc1c(C)n(C)n(-c2ccccc2)c1=O	–	–	–	+	–	–
O=C(c1ccco1)[C@@H]1[C@@H]2C(=O)N(c3ccc(Br)cc3)C(=O)[C@@H]2C2c3ccccc3C=CN21 (some centres not stated)	–	–	–	+	–	–
